DT40 TDP1 no CPT: qHTS for Inhibitors of human tyrosyl-DNA phosphodiesterase 1 (TDP1): qHTS in cells in absence of CPT. DT40 Tdp1-/- hTDP1 cells, no CPT, ATP luminescence, 48 h. Potency, µM (doses to about 46.2 µM), inactives show at the top dose activity change, negative = growth inhibition, hits mostly inhibitors. hit rate 15% among 420,000. AID 686978, 2013; also: potency is read from the fitted curve at half-maximal effect; nearly all actives have a fitted effect of over 55% in size
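Camptothecin absent (DMSO only). Human TDP1-complemented DT40 knockout cells, 400 cells/well, 37 °C for minimum 48 hr; ATP measured via CellTiter-Glo, 30 min dark incubation, luminescence.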
HT1080 IDH1KD tx: kills HT-1080 cells with IDH1 knockdown; HT-1080 IDH1 knockdown viability, ATP luminescence, 48 h; Potency, µM (highest dose often 46.1 µM), without a hit: at the highest dose activity, negative = toxicity, hits mostly cytotoxic; hit rate 2% among 360,000;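 also: potency is read from the fitted curve at half-maximal effect; 0% = DMSO wells and -100% = cell-free medium wells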
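Viability of IDH1-knockdown HT-1080 fibrosarcoma cells was assessed by CellTiter-Glo after 48 h at 37 °C with titrated compound; concentration-effect curves were classified by fit quality and response size.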
HT1080-NT tox: kills 2HG-producing HT-1080-NT fibrosarcoma cells | HT-1080-NT fibrosarcoma viability, CellTiter-Glo ATP luminescence, 48 h | Potency, µM (titrated, usually from 46.1 µM), without a hit: at the top dose activity, negative = less viability, most hits filed as cytotoxic | hit rate 1.6% among 360,000;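 also: NT is the 2HG producing partner of a matched IDH1 knockdown line; potency is read from the fitted curve at half-maximal effect; 0% = DMSO-treated cells and -100% = media-only wells without cells; nearly all actives have a fitted effect of over 55% in size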
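Read-out is CellTiter-Glo luminescence after 10 minutes at room temperature, following 48 hours' compound treatment of HT-1080-NT cells (750 cells/well, RPMI, 5% FBS, 37 degrees C).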
IL-1B inflam inh: inflammasome signaling inhibition, IL-1 beta readout. hit rate 4.7% among 360,000. activity change, % at 57.5 µM. THP-1 LPS/ATP IL-1B secretion, AlphaLISA, 16 h; active compounds read low; in the data active = activity change below about -50%; inconclusive = mostly about -30% to -49%
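Secreted IL-1B measured by AlphaLISA bead assay after 16 h compound exposure of THP-1 cells; compounds (final up to 57.5 uM) added 1 h before LPS (250 ng/mL) and ATP (1.25 mM) stimulation; lower signal means less secretion.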
TDP1 cell CPT: growth inhibition of DT40 Tdp1-/-;hTDP1 cells with camptothecin (screen for TDP1 inhibitors); chicken DT40 Tdp1-/-;hTDP1 cells + 20 nM CPT, ATP luminescence, 48 h; Potency, µM (top dose mostly 46.2 µM), for inactives: top-dose activity change, negative = growth inhibition, most hits filed as inhibitors; hit rate 12% among 420,000; AID 686979; also: potency is read from the fitted curve at half-maximal effect; nearly all actives have a fitted effect of over 55% in size
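Cell growth measured by CellTiter-Glo luminescence after a minimum 48 h, 37 C compound exposure with 20 nM CPT in Tdp1-knockout DT40 cells stably expressing hTDP1, seeded 400/well; qHTS titration format.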
Starred values were filed as active, the others as inactive; i = inactive; ? = inconclusive; · = not tested or not shown. The list is not random: actives were taken first. Their share in the collection is about 19%. Unless noted, calls follow the shape of the dose curve; as a rule, active = well fitted curve in the direction sought with a large enough effect; inconclusive = small, poorly fitted or top-dose-only effect, or another doubt; inactive = no such curve, though single readings can be large; an effect the other way counts as inactive or inconclusive. Unless noted, % is scaled to controls: 0 for no effect and ±100 for the full control effect.

SMILES | DT40 TDP1 no CPT | HT1080 IDH1KD tx | HT1080-NT tox | IL-1B inflam inh | TDP1 cell CPT
CCOc1ccc(NC(=O)c2ccncc2)cc1 | -7% | 6% | 13% | -8 | -10%
O=C(C[n+]1ccn(CCCNP2(=O)C=C(c3ccccc3)OC(c3ccccc3)=C2)c1)c1cccs1 | -20% | 1% | 1% | ? | 15µM*
CCC1CCc2c(sc3nc(SCC(=O)NCc4ccco4)n(-c4ccccc4)c(=O)c23)C1 (centres undefined) | ? | 13% | 8% | 33 | 29µM*
COc1ccc(-c2nn(-c3ccccc3)cc2CO)cc1 | ? | -13% | -6% | -27 | -24%
CCOC(=O)C(Cc1ccccc1)NC(=O)CNC(=O)CNC(=O)OCc1ccccc1 (centres undefined) | -23% | -7% | -19% | -88* | -3%
Cn1cccc1/C=N/NC(=O)Cc1cccc2ccccc12 | 12µM* | ? | -14% | 34 | ?
O=C(C[C@@H]1CC[C@@H](NC(=O)Nc2cccc(F)c2)[C@@H](CO)O1)NCC1CCCCC1 | -30% | 11% | 12% | -20 | 10%
O=C(CCc1nnc2ccc(N3CCOCC3)nn12)Nc1ccc(F)cc1F | 13% | 11% | -3% | 11 | 1%
CCOC(=O)c1cc(C(=O)c2cccs2)n2ccc(C(C)=O)cc12 | 23µM* | 1% | 1% | -5 | ?
COc1ccc(C2Nc3cc(OC)ccc3-n3cccc32)cc1 (centres undefined) | 23µM* | -22% | -16% | ? | 23µM*
COc1ccc(/C=C\c2onc(C)c2S(=O)(=O)N2CCC(C(=O)Nc3cccc(Cl)c3)CC2)cc1 | 9.2µM* | · | · | · | 6.5µM*
O=C(c1ccc(F)cc1)N1CCN(CCc2ccncc2)CC1 | -25% | · | · | · | -14%
Nc1c(Cl)cc(C2=NCCn3nc4cc([N+](=O)[O-])ccc4c32)cc1Cl | 18µM* | -16% | -24% | -15 | ?
Cc1ccccc1C(N)c1ccncc1 (centres undefined) | -1% | -1% | 11% | 18 | -7%
Cc1noc(C)c1NC(=O)N(C)C[C@H]1OCCCC[C@@H](C)Oc2ccc(NC(=O)c3ccccc3)cc2C(=O)N([C@H](C)CO)C[C@@H]1C | -19% | 1% | 0% | -14 | ?
CC(=Nc1ccccc1)C1=C(O)C(Cc2ccc(O)cc2)NC1=O (centres undefined) | 0.0082µM* | ? | 0.58µM* | 31 | 0.018µM*
O=C1c2ccccc2C(=O)N1Nc1ccccc1 | -1% | -10% | ? | -4 | -4%
COc1ccc(-c2nc3cc(NC(=O)COc4ccccc4C)ccc3o2)cc1 | -23% | · | · | · | -28%
O=C(/C=C/c1ccc2c(c1)OCO2)NCCSCc1ccc(Cl)cc1Cl | ? | ? | -2% | -74* | ?
CN(Cc1nc2ccccc2c(=O)[nH]1)Cc1nc2ccsc2c(=O)[nH]1 | 0.92µM* | 2% | 0% | 30 | 0.52µM*
CCCCCCCCCC[n+]1cccc2c3ccccc3ccc21 | 0.15µM* | 2.3µM* | 4.1µM* | 0 | 0.33µM*
O=C(CCc1nc2ccccc2c(=O)[nH]1)N1CCN(S(=O)(=O)c2cccc(F)c2)CC1 | -14% | -6% | -6% | 0 | ?
CCCNC(=O)c1cnc(Sc2ncc(C(F)(F)F)cc2Cl)n1C | ? | 1% | 7% | -6 | -19%
CC1(C(=O)NS(=O)(=O)C2CC2)CCN(C(=O)COc2ccc(Cl)cc2Cl)C1 (centres undefined) | 2% | 13% | ? | 15 | -1%
OC(CNCCc1ccc(C(F)(F)F)cc1)COc1ccc2ccccc2c1 (centres undefined) | -49% | -7% | 3% | -101* | ?
SMILES | DT40 TDP1 no CPT | HT1080 IDH1KD tx | HT1080-NT tox | IL-1B inflam inh | TDP1 cell CPT
CCc1nnc(NC(=O)[C@@H]2CCCN2C(=O)c2cccs2)s1 | 3% | · | · | · | 4%
Cc1cccc(C)c1NC(=O)CNCC(=O)N(C)C | 0% | -1% | 6% | 12 | -1%
NC(=O)CC(NC(=O)c1ccccc1)c1ccc(N2CCC(Br)CC2)c([N+](=O)[O-])c1 (centres undefined) | 10µM* | 9% | 9% | 5 | 18µM*
CCC[C@H]1COCCS(=O)(=O)N1Cc1cccc(F)c1 | -23% | · | · | · | -6%
CC1CC(C)CN(C(=O)C(NS(=O)(=O)c2ccc(Br)s2)c2ccccc2)C1 (centres undefined) | 15µM* | ? | -26% | 2 | 18µM*
COc1cccc(NC(=O)N(CCCN2CCOCC2)C(C)c2cc3ccccc3o2)c1 (centres undefined) | ? | -12% | 16µM* | -4 | ?
Cc1ccc(S(=O)(=O)N(C)C)cc1NC(=O)COC(=O)c1ccc2c(c1)NC(=O)CS2 | -23% | -3% | -3% | -6 | -9%
Cn1c(=O)c2c(SCC(=O)NCc3ccco3)nc(-c3cccc(F)c3)nc2n(C)c1=O | -9% | · | · | · | -12%
O=C(C(=O)c1cc(Br)ccc1O)c1cc(Br)ccc1O | 23µM* | 2.9µM* | 3.7µM* | -84* | ?
CC(C)c1ccc(-c2nnn(CC(=O)N3CCCCC3)n2)cc1 | -23% | 2% | 2% | -5 | -7%
CC1(C(=O)Nc2cccc(C(F)(F)F)c2)Cc2c(-c3cccc(C(F)(F)F)c3)ccnc2O1 (centres undefined) | ? | ? | ? | -17 | ?
O=C(C[n+]1cccc(NC(=O)c2ccccc2)c1)c1ccc(NC(=O)c2ccccc2)cc1 | ? | -11% | -8% | ? | 23µM*
COc1ccc2ccccc2c1C1NC(=O)c2ccccc2N1 (centres undefined) | 3.7µM* | ? | 5.2µM* | 12 | 2.6µM*
CC1(C)CC(=O)c2cc(-c3nc(-c4ccc(Cl)cc4)cs3)c(=O)[nH]c2C1 | 0% | · | · | · | ?
COc1cc(CN(C)CC2CCCN(CCc3ccccc3F)C2)cc(Cl)c1OC (centres undefined) | 26µM* | ? | -25% | -84* | ?
Cc1ccc2nc(Nc3nc(CSc4nc5ccccc5s4)cc(=O)[nH]3)nc(C)c2c1 | 15µM* | 7% | 13% | 1 | 12µM*
CCCCC(=O)Nc1cccc(-c2csc(-c3ccccc3)n2)c1 | ? | ? | -22% | -79* | ?
COc1cc(C(=O)NCCSc2ccccc2)cc(OC)c1OC | ? | -3% | 3% | 15 | -3%
Nc1c(Cl)cc(C2=NCCn3c2c2ccc([N+](=O)[O-])cc2[n+]3[O-])cc1Cl | 5.8µM* | -12% | -13% | -1 | 1.8µM*
C=Cc1ccc(Cn2c(C(=O)O)c(CNCc3ccc(F)cc3)c3ccc(C)cc32)cc1 | 23µM* | · | · | · | 21µM*
Cc1cc(=O)oc2c(C)c(OCC(=O)Nc3cccnc3)ccc12 | 4% | 16% | 10% | -3 | 2%
COc1ccc(N2C(=O)N3[C@H](c4cccc(C)c4)[C@@H]4C(=O)N(Cc5ccccc5)C(=O)[C@@H]4[C@]3(Cc3ccccc3)C2=O)cc1 | 13µM* | 9% | 6% | 3 | 12µM*

Bioassay records (PubChem BioAssay)
